Design in all cases: scale not given: direction of the effect not stated beside the values
Experiment [1] has as its target Protein translocase subunit SecA (Escherichia coli (strain K12)) (UniProt P10408). In words: Assay to Identify E. coli SecA ATPase Inhibitors. The experiment is classed as functional. The following applies: 30 µM.
Experiment [2] has as its target T1, Ubiquitin-activating enzyme e1, putative (Leishmania donovani (strain BPK282A1)) (UniProt E9BSI1).
T1 sequence (whole entry): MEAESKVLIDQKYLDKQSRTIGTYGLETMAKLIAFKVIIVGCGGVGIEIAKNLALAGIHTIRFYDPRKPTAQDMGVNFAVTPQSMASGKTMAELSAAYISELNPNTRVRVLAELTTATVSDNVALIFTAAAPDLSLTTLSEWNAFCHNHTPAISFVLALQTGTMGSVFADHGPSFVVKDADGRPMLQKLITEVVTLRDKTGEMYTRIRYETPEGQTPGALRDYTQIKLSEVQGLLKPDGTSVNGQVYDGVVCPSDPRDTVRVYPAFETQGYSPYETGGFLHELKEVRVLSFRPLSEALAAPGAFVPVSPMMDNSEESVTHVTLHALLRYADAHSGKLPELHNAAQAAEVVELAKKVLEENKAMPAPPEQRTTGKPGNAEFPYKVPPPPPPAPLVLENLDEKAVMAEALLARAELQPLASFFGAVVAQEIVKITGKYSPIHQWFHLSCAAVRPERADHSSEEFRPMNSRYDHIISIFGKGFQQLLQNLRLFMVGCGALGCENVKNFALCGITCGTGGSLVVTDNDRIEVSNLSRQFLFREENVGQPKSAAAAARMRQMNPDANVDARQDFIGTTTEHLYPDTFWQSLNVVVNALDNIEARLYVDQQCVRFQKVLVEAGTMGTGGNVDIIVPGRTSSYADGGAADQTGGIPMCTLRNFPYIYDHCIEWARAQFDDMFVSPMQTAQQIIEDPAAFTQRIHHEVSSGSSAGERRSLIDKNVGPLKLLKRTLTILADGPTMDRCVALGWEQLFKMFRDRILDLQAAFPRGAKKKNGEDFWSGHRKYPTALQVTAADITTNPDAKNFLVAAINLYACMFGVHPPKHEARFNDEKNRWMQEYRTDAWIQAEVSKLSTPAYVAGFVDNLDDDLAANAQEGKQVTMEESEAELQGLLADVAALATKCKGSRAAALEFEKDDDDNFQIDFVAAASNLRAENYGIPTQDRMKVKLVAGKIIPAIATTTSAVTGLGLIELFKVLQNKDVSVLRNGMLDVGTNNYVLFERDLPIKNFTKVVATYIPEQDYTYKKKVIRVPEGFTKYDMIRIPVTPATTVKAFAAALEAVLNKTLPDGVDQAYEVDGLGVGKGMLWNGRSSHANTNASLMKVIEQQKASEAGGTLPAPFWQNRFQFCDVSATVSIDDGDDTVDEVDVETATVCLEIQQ
Put plainly: Leishmania donovani Ubiquitin Activating Enzyme (LdE1). It counts as functional. The following applies: 30 µM.

For experiment [3], the target named is Sialic acid-binding Ig-like lectin 9 (Homo sapiens) (UniProt Q9Y336). Put plainly: Hs-Siglec9 ALPHAscreen SOP 20170721. The note with it: 10 µM. On the technique in general: In Alpha technology, singlet oxygen from a donor bead excites a nearby acceptor bead.
A further experiment has as its system Trypanosoma cruzi. Put plainly: Trypanosoma cruzi phosphomannomutase and mannose-1-phosphate guanylyltransferase assay. The experiment is classed as functional. The note with it: 10 µM.
Experiment [4] addresses T2, Arginase-2, mitochondrial (Homo sapiens) (UniProt P78540).
T2 sequence (whole entry): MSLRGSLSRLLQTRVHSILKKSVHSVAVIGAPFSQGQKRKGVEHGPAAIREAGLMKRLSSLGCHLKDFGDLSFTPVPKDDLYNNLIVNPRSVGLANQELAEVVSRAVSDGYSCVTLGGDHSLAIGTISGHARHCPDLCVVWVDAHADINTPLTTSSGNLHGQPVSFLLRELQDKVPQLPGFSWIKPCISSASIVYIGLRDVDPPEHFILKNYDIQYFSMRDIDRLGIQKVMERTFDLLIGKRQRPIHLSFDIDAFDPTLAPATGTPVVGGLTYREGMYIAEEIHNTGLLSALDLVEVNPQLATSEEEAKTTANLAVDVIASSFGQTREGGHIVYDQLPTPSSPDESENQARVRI
Put plainly: in vitro enzyme assay to detect the production of urea directly proportional to the activity of Arginase II. Further: in the data most compounds retested in dose-response had high values. The experiment is classed as functional. The note with it: 33.3 µM.

In experiment [5] the target is T3, Proteasome subunit beta (Trypanosoma cruzi) (UniProt O96673).
T3 sequence (whole entry): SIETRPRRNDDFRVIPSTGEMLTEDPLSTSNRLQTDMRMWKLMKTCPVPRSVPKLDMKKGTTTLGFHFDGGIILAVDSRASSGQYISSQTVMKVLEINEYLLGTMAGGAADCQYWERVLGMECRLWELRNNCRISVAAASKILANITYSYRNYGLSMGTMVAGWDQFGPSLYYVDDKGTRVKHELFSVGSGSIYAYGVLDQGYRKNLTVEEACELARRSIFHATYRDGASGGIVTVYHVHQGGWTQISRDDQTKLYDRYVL
In words: Trypanosoma cruzi proteasome chymotrypsin-like activity (TcProtChymo) assay. Further: in the data most compounds retested in dose-response had high values. The following applies: 9.37 µM. It counts as functional.

For another experiment, the species on record is Homo sapiens. Put plainly: To identify inhibition of the IFN signalling (Jak-Stat) pathway via expression of an eGFP reporter gene under the control of an IFN-stimulated response element (ISRE) containing MxA promoter. It counts as functional. The following applies: 30 µM. (In general: A reporter such as luciferase makes a cellular process visible.)

In experiment [6] the target is T4, Tyrosyl-tRNA synthetase, putative (Trypanosoma cruzi (strain CL Brener)) (UniProt Q4DSP6).
T4 sequence (whole entry): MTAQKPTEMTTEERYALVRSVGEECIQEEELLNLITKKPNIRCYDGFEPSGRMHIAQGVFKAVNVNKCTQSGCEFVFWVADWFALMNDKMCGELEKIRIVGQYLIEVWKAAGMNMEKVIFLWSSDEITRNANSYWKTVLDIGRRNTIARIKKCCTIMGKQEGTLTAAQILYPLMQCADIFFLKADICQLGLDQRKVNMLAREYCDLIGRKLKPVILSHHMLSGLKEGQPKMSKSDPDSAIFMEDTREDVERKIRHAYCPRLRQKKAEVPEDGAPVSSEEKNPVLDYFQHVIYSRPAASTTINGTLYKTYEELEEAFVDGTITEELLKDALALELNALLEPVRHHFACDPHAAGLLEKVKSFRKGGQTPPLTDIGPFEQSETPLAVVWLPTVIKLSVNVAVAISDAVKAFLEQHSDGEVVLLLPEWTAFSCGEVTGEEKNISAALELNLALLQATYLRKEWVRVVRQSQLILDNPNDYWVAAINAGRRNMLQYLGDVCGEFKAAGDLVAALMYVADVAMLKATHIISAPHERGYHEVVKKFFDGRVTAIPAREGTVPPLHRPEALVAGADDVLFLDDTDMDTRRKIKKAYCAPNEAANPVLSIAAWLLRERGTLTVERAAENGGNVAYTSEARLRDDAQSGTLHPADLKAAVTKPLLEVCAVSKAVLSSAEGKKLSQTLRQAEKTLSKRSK
Put plainly: Trypanosoma cruzi tyrosyl tRNA synthetase (TcYRS) _High Tyrosine SOP. Further: in the data most compounds retested in dose-response had high values. The following applies: 30 µM. It counts as functional.

Experiment [7] has as its target T4, Tyrosyl-tRNA synthetase, putative (Trypanosoma cruzi (strain CL Brener)). In words: Trypanosoma cruzi tyrosyl tRNA synthetase (TcYRS) SOP. The following applies: 30 µM. It counts as functional.
Experiment [8] deals with Chromo domain-containing protein 1 (Saccharomyces cerevisiae (strain ATCC 204508 / S288c) (Baker's yeast)) (UniProt P32657). Put plainly: ScCHD-1 Enzyme Inhibition Assay. Further: in the data most compounds retested in dose-response had high values. The experiment is classed as functional. The following applies: 30 µM.

We go through 12 compounds from ChEMBL document CHEMBL3988442, “University of Dundee, Small-Polar-MMV Screening Library” (2021).

The structures appear in SMILES notation. For part of these data: Entries with a potency or affinity are not part of this list.

Sialic acid-binding Ig-like lectin 9 (Homo sapiens), sequence (Q9Y336 whole entry): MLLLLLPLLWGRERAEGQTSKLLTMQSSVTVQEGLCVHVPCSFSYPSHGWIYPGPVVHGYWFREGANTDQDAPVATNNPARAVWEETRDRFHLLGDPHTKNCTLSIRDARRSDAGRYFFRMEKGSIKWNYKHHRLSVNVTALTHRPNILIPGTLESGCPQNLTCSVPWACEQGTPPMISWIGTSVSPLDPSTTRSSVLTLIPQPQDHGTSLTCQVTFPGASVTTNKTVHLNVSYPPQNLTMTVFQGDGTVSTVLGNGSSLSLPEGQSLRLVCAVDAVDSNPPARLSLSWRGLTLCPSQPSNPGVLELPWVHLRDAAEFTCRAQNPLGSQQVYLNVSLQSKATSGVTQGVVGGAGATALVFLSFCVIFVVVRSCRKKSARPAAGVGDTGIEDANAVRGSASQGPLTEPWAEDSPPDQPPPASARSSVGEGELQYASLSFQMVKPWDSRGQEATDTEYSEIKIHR
Protein translocase subunit SecA (Escherichia coli (strain K12)), sequence (P10408 whole entry): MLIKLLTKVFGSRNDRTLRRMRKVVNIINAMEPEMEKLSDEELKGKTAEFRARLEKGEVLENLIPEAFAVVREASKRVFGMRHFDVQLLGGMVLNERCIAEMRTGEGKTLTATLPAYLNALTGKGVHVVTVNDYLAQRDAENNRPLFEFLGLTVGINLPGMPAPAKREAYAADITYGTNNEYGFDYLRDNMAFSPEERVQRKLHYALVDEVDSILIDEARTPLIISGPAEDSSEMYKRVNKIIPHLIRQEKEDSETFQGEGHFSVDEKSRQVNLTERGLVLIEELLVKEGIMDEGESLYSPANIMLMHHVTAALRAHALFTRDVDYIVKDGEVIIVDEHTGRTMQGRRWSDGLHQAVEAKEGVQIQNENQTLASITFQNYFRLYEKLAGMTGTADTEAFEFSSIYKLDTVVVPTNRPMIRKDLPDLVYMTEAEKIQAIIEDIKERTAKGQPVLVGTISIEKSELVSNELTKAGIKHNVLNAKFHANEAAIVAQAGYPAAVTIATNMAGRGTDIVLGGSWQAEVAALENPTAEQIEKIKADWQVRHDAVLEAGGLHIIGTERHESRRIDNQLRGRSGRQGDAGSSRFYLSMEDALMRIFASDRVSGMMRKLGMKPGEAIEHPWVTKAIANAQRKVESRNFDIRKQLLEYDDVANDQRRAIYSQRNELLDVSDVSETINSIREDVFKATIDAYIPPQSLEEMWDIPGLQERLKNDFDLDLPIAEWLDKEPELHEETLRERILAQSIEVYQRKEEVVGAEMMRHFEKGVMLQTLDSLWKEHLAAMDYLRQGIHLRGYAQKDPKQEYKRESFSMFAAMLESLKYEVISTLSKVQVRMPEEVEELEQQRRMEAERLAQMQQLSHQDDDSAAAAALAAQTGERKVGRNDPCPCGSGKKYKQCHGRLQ
Chromo domain-containing protein 1 (Saccharomyces cerevisiae (strain ATCC 204508 / S288c) (Baker's yeast)), sequence (P32657 whole entry, the tested form may be a part): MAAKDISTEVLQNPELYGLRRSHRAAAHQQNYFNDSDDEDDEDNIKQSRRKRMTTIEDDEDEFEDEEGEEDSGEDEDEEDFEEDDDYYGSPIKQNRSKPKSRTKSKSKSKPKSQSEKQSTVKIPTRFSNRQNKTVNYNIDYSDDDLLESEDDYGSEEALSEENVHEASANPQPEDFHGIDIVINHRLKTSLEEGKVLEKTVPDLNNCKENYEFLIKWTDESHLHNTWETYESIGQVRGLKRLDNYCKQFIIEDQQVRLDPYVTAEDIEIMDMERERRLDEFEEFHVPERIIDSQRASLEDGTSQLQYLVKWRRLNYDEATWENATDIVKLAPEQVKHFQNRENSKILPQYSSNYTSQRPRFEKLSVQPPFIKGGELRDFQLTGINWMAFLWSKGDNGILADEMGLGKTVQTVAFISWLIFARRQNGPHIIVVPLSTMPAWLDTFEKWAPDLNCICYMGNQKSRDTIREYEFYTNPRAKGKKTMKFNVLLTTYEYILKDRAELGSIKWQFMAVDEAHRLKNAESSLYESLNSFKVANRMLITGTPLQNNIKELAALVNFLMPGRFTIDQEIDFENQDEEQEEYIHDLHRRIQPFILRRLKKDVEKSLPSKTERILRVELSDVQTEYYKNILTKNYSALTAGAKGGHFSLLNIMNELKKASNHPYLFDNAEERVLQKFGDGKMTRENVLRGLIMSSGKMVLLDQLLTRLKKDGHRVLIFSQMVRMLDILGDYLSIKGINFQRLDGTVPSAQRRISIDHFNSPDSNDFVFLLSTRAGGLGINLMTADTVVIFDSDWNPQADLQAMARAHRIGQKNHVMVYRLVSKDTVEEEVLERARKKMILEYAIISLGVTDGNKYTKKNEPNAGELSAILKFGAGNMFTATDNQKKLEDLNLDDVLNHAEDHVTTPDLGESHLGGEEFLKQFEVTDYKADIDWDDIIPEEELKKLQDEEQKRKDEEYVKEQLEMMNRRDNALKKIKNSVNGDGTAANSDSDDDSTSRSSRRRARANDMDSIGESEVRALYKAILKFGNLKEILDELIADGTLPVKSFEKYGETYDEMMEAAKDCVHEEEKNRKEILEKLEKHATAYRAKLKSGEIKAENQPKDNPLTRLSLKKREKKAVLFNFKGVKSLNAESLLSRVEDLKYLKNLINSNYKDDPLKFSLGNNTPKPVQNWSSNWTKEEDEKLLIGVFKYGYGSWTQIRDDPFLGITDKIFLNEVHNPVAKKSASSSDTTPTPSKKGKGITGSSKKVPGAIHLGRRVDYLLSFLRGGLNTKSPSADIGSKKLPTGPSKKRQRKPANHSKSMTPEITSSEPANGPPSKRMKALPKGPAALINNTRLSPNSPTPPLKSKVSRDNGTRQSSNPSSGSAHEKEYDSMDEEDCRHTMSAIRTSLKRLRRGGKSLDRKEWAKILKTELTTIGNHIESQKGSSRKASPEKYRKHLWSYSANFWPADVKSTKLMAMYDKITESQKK

With `Cc1cc(C(=O)NCC(C)N2CCc3ccccc32)no1` (stereo not given), the Percent Effect is 0.558% in experiment [1]; 2.6% in experiment [2]; 10.1% in experiment [3]; 2.8% with Trypanosoma cruzi; -4.3% in [4]; 0.175% in experiment [5]. The Percent Effect is 23.3% in the experiment listed under Homo sapiens, 7.84% in experiment [6], 11.8% in experiment [7] and -1.74% in experiment [8].
Regarding `CCCN1CCCn2nc(CNS(=O)(=O)c3ccc(C)cc3)cc2C1`, the Percent Effect in experiment [1] was -8.28%; in [2] it was 2.7%; in experiment [3] it was 2.48%; with Trypanosoma cruzi it was -5.72%; in [4], -3.85%; in experiment [5] it was 10.3%. The Percent Effect was 5.89% in the experiment listed under Homo sapiens, 3.72% in experiment [6], 9.76% in experiment [7] and -1.82% in [8].
Turning to `CCNC(=O)[C@@H]1C[C@H](NC(=O)Cc2ccsc2)CN1Cc1ccc(C)o1`, the Percent Effect in experiment [1] was -3.95%; in [2], 13.5%; in [3] it was 10.2%; in the experiment with Trypanosoma cruzi, 9.02%; in experiment [4], 14.3%; in experiment [5] it was 20.9%. The Percent Effect in the experiment filed under Homo sapiens turned out to be 20.3%; in experiment [6] it was 7.98%; in experiment [7] it was 21.9%; in experiment [8] it was 80.5%.
In the case of `CCc1nc(C2CCCN2C(=O)c2nc(C)n3ccccc23)no1` (stereo not given), the Percent Effect in experiment [1] was -0.63%; in experiment [2], 2.67%; in experiment [3], -0.749%; in the experiment on Trypanosoma cruzi, -5.02%; in experiment [4], 4.43%; in experiment [5], 3.65%. Further, the Percent Effect in the experiment filed under Homo sapiens was 15%; in experiment [6] it was 4.74%; in experiment [7], 5.13%; in experiment [8], -15.8%.
For `Cc1n[nH]c(=O)c2c(NC(=O)CN3CCOC(C)C3)oc(C)c12` (stereo not given), the Percent Effect is 1.61% in [1]; 17.9% in experiment [2]; -15.7% in [3]; 1.78% in the experiment on Trypanosoma cruzi; 4.92% in [4]; 16.6% in [5]. Moreover, the Percent Effect is 25.5% in the experiment listed under Homo sapiens, 3.35% in [6], 18.1% in experiment [7] and -6.38% in experiment [8].
Turning to `Cc1cc(CN(C)C(=O)c2ccc(C(F)(F)F)nc2)no1`, the Percent Effect in [1] was -1.51%; in [2], -2.67%; in experiment [3], 3.03%; in the experiment with Trypanosoma cruzi, -3.61%; in experiment [4], 3.1%; in experiment [5] it was 1.27%. For the same compound, the Percent Effect was -6.24% in the experiment listed under Homo sapiens, -1.58% in experiment [6], 5.13% in experiment [7] and 14.8% in experiment [8].
In the case of `Cc1nc(C)n(CC2CCCN2Cc2nc3ccccc3nc2C)n1` (stereo not given), the Percent Effect in experiment [1] is -4.08%; in experiment [2], 0%; in [3], 4.74%; in the experiment with Trypanosoma cruzi, -0.402%; in [4], 1.33%; in experiment [5], 15.5%. Further, the Percent Effect in the experiment listed under Homo sapiens was 2.68%; in experiment [6] it was 5.79%; in experiment [7], 7.69%; in [8] it was -11.7%.
In the case of `c1ccc(OC2CCCC2)c(CNC2CCc3ncnn3C2)c1` (stereo not given), the Percent Effect in experiment [1] was -3.8%; in experiment [2], 10.3%; in experiment [3] it was -13.9%; with Trypanosoma cruzi, 5.35%; in experiment [4] it was 2.87%; in experiment [5], 20.7%. For the same compound, the Percent Effect in the experiment listed under Homo sapiens was 3.46%; in [6], 6.22%; in experiment [7], 18.1%; in experiment [8], -3.21%.
Regarding `Cc1ccc(-c2nc(CN3CCn4c(nnc4C4CC4)C3)co2)cc1`, the Percent Effect is -5.43% in experiment [1]; -5.33% in experiment [2]; -0.413% in [3]; -1.41% in the experiment on Trypanosoma cruzi; 0% in experiment [4]; 9.92% in experiment [5]. For the same compound, the Percent Effect was -8.93% in the experiment listed under Homo sapiens, 6.84% in [6], 12.8% in experiment [7] and -6.77% in experiment [8].
`CC1(C)OCC(CNC(=O)c2cnn(-c3cc(Cl)ccc3Cl)c2N)O1` (stereo not given): the Percent Effect in experiment [1] was 3.78%; in [2], 9.33%; in [3], -9.42%; in the experiment with Trypanosoma cruzi, -1.97%; in experiment [4], 3.98%; in experiment [5] it was 17.1%. Also, the Percent Effect in the experiment listed under Homo sapiens is 11.8%; in [6], 0%; in [7], 7.5%; in [8], -20.1%.
`CN(Cc1ccccc1)CC(O)Cn1cnc2ccccc2c1=O` (stereo not given): the Percent Effect in experiment [1] is -0.933%; in [2], 2.56%; in [3] it was 0.642%; in the experiment with Trypanosoma cruzi, 4.79%; in experiment [4] it was 9.84%; in experiment [5] it was -2.13%. Also, the Percent Effect was determined as 12.8% in the experiment filed under Homo sapiens, 0.478% in experiment [6], 6.02% in experiment [7] and 0.379% in experiment [8].
For the compound `Cc1nc(O)c2nnn(C[C@H]3CCCN3C(=O)C(C)(C)C)c2n1`, the Percent Effect in [1] is -2.69%; in [2] it was 12%; in [3] it was 5.82%; in the experiment on Trypanosoma cruzi, -2.37%; in [4], -1.33%; in experiment [5], 7.88%. Besides, the Percent Effect in the experiment listed under Homo sapiens is 12.7%; in experiment [6] it was 5.29%; in experiment [7] it was 10%; in experiment [8], -20.8%.
